The text below walks through data of article PMC4336329 (PLoS ONE, 2015).

Among all 310,000 compounds or so, about 14,000 (4.5%) showed an effect of 50% or more. Effects have a minus sign here. The list comes from a sample in which strong results are over-represented; it also holds similar structures and randomly drawn compounds.
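Further: peak tail current of the secondary pulse compared with the same well before compound.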

In the test the target is human ether-à-go-go-related gene (hERG) potassium channel (human, UniProt Q12809). The test can be described thus: primary screen, population patch clamp on CHO cells stably expressing hERG; higher = less effect of the substance.
Sequence of human ether-à-go-go-related gene (hERG) potassium channel (Q12809 whole entry, looked up): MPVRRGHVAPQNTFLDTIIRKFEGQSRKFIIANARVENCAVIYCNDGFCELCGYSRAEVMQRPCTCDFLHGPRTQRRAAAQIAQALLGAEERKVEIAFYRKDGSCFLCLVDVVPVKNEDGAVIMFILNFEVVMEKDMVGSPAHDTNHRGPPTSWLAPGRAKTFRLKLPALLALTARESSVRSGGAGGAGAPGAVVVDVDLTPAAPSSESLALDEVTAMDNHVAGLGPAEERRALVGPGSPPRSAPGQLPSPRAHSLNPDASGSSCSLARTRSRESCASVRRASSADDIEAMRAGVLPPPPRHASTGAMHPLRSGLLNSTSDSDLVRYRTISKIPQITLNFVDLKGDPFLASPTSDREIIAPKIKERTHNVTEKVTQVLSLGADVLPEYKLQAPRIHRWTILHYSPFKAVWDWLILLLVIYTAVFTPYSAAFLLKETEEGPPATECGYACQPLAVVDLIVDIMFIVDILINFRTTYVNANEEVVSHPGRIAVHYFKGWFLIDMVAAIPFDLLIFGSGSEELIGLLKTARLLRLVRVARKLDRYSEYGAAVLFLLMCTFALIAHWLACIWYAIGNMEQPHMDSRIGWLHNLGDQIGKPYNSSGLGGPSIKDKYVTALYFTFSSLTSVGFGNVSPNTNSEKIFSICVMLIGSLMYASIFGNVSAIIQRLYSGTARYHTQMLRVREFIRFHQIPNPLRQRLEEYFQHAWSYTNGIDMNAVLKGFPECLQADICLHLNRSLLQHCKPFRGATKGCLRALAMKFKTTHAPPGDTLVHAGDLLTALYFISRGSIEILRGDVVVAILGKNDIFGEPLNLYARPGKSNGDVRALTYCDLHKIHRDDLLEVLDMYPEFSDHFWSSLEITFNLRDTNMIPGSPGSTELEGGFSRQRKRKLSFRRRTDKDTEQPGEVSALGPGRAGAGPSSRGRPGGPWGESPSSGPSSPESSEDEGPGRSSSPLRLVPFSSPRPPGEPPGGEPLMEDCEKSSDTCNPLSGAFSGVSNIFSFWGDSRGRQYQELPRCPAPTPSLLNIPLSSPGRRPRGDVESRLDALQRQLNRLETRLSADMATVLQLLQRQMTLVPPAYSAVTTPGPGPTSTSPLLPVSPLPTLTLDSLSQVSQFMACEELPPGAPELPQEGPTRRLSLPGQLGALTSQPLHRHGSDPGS
In the case of `CCOC(=O)C1=C(C)NC(=O)NC1c1ccc(N(CC)CC)cc1` (stereo not shown), the “hERG current change (%, negative = inhibition) at 10uM” value turned out to be -6.39%.
Consider `O=C(Nc1ccc(F)cc1)c1ccccc1S(=O)(=O)c1ccccc1[N+](=O)[O-]`, for which the “hERG current change (%, negative = inhibition) at 10uM” value is on record as -17.5%.
Take `Cc1cc(F)ccc1N1CCC(N2CCN(C(C)C)C(CCO)C2)CC1` (stereo not shown): the “hERG current change (%, negative = inhibition) at 10uM” value is -24.7%.
Next, `O=C(O)c1cn(Cc2ccccc2)c2ccccc2c1=O`: -79.3%.
Next, `NC(=O)c1ccc(NC(=O)c2cc(S(=O)(=O)N3CCCCC3)ccc2N2CCOCC2)cc1`: -13.9%; `CCOC(=O)N1CC(=O)Nc2ccc(Br)cc2C1c1ccccc1` (stereo not shown): -24.4%; `CC(C)c1cc(C(=O)N2CCCC(CCC(=O)N3CCN(c4ccccn4)CC3)C2)no1` (stereo not shown): -36.8%.
Consider `COc1ccc(C(=O)NC2CC2)cc1OC1CCN(Cc2ccc(F)cc2F)CC1`, for which the “hERG current change (%, negative = inhibition) at 10uM” value is given as -81.5%.
In the case of `COc1ccc(-c2cn[nH]c2-c2ccc(OCC(=O)NN)cc2O)cc1OC`, the “hERG current change (%, negative = inhibition) at 10uM” value is recorded as 18.3%.
Consider `Cc1cc(=O)oc(C)c1C(=O)Nc1ccc2nsnc2c1`, for which the “hERG current change (%, negative = inhibition) at 10uM” value was 9.45%.
Next, `CC(=O)c1cc(CN2CCC(n3nccc3NC(=O)c3ccccc3C)CC2)cs1`: -57.8%.
Next, `CC(C)Oc1ccc(C(=O)NN2C(=O)NC3(CCCCC3)C2=O)cc1`: 1.38%; `Cc1ccccc1N1CCN(CCCOc2ccc3c(C)cc(=O)oc3c2)CC1`: -75.3%.
With `COc1ccc(Br)cc1/C=N/NC(=O)C(c1ccncc1)N1CCOCC1` (stereo not shown), the “hERG current change (%, negative = inhibition) at 10uM” value is listed as 7.87%.
As for `Cc1ccc(C)c(OCCC(=O)NCCc2ccc(Cl)cc2)c1`, the “hERG current change (%, negative = inhibition) at 10uM” value was found to be 21.6%.
Next, `CCN(CC)c1ccc(CNc2nc3ccccc3n2CCN2CCCCC2)cc1`: -74.5%; `O=C(Nc1ccccn1)C1(c2ccccc2)CCCC1`: -3.92%; `CN(C)CCN(C(=O)c1cc(Cl)sc1Cl)c1nc2ccc(F)cc2s1.Cl`: -67.3%.
Turning to `C=CCSc1n[nH]c(-c2cccs2)n1`, the “hERG current change (%, negative = inhibition) at 10uM” value is on record as 14.4%.
Next, `COc1ccc2[nH]c(CN3CCN(CC(C)C)C(CCO)C3)c(C)c2c1` (stereo not shown): 5.18%; `CCC(C)(C)n1nnnc1C(c1ccc(OC)cc1)N1CCN(C(=O)c2ccco2)CC1` (stereo not shown): -41.6%.
Take `Cc1cc(C(F)F)n2ncc(C(=O)NCCc3ccc(Cl)cc3)c2n1`: the “hERG current change (%, negative = inhibition) at 10uM” value was found to be -45%.
Next, `Cn1cc(CNCc2cn[nH]c2-c2ccc(F)cc2)c(-c2ccc3c(c2)OCCO3)n1`: -21.6%; `CN1CCN(c2ccccc2NC(=O)c2ccc(OCc3ccccc3)cc2)CC1`: -41.9%; `CS(=O)(=O)c1ccc(N2CCOCC2)c(S(C)(=O)=O)c1`: -5.39%.
For the compound `Cc1cccc(S(=O)(=O)N2CCC(CO)(Cc3ccccc3)CC2)c1`, the “hERG current change (%, negative = inhibition) at 10uM” value was -2.74%.
Consider `Cc1[nH]c(C)c(S(=O)(=O)Nc2ccc(OC(F)(F)F)cc2)c1C(=O)N1CCCCC1`, for which the “hERG current change (%, negative = inhibition) at 10uM” value is reported as -7.79%.
Turning to `COc1ccc(Nc2cc3n(c(=O)n2)CCc2cc(OC)c(OC)cc2-3)cc1`, the “hERG current change (%, negative = inhibition) at 10uM” value was 4.8%.
On to `Cc1cc(=O)oc2cc(OCC(=O)c3ccccc3)ccc12`, for which the “hERG current change (%, negative = inhibition) at 10uM” value is given as 10.9%.
As for `O=C(COc1ncnc2sccc12)Nc1cccc(S(=O)(=O)N2CCOCC2)c1`, the “hERG current change (%, negative = inhibition) at 10uM” value amounted to -2.77%.
Next, `O=C(CCCn1c(SCC(=O)NCCc2ccccc2)nc2ccccc2c1=O)NCC1CCCO1` (stereo not shown): -22.8%; `CCn1ccnc1CN(C)C(=O)C1CCC(=O)N(Cc2cccc(C(F)(F)F)c2)C1` (stereo not shown): -22.8%; `Cc1noc(C)c1CC(=O)N1CCCC(C(=O)c2ccc(C(C)(C)C)cc2)C1` (stereo not shown): -18.8%.
`CSc1ccc(C(=O)C2CCCN(Cc3cccn3-c3cccnc3)C2)cc1` (stereo not shown): the “hERG current change (%, negative = inhibition) at 10uM” value is -65.1%.
Turning to `CN(C)C=O.Cc1ccc(S(=O)(=O)N(C)C)cc1NC(=S)Nc1ccc2[nH]c(=O)[nH]c2c1`, the “hERG current change (%, negative = inhibition) at 10uM” value is 76.2%.
Regarding `COc1ccc(OC)c(CNc2ccc3c(c2)nc(C)n3C)c1`, the “hERG current change (%, negative = inhibition) at 10uM” value is -68.4%.
Consider `O=C(O)C12C[C@H]3C[C@@H](C1)CC(n1ncc(N4CCN(c5ccccc5)CC4)c(Cl)c1=O)(C3)C2`, for which the “hERG current change (%, negative = inhibition) at 10uM” value was 9.94%.
As to `CCOc1ccc(NC(=O)Nc2cc(-c3ccccc3)sc2C(=O)OC)cc1`, the “hERG current change (%, negative = inhibition) at 10uM” value is -4.41%.
As for `COc1ccc(CCNS(=O)(=O)c2cccc(F)c2)cc1OC`, the “hERG current change (%, negative = inhibition) at 10uM” value is listed as -1.75%.
Next, `Cn1c(=O)[nH]c(=O)c2c1nc(SCCN1CCCCC1)n2Cc1ccccc1`: -78.9%; `O=P(O)(O)O.c1ccc(CSCCc2ccncc2)cc1`: -5.48%; `CCc1ccc(OCC(O)CN2CCN(c3ccccc3)CC2)cc1.Cl` (stereo not shown): -60.3%.
As to `CCOC(=O)N1CCN(C(=O)/C(=C/c2cccc3ccccc23)NC(=O)c2ccc(OC)c(OC)c2)CC1`, the “hERG current change (%, negative = inhibition) at 10uM” value is on record as -3.14%.
